# Screening results: PubChem, The Scripps Research Institute Molecular Screening Center
# SMARCA2 act: increases SMARCA2 function in MMTV reporter cells. actives 1% (n = 370,000). activation, % at 9.1 µM. MG213 cells, MMTV-luciferase reporter, dexamethasone, overnight; in the data active means activation above about 7.8%;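 further: 0% = vehicle wells and 100% = reference activator wells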
# DAX1 inh-1: blocks DAX1 repression of SF-1 activated StAR promoter | inhibition, % at 6.8 µM | HEK293T StAR-luciferase reporter, SF-1/DAX-1 repression relief | actives 1.1% (n = 370,000);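 active means inhibition above the mean over all tested compounds plus 3 SD, cut at about 3.6% in these data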;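 further: 0% = DAX-1 cells with DMSO and 100% = cells lacking DAX-1 with DMSO; higher inhibition means more luminescence from relief of DAX-1 repression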
# hcDAF-12 act: activates DAF-12 receptor from parasite H. contortus. HEK293 hcDAF-12 lit1-tk-luc reporter, luminescence; 0% DMSO, 100% Δ7-dafachronic acid. activation, % at 6.8 µM. actives 1.4% (n = 370,000). AID 652067;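 active means activation above the mean of all tested compounds plus 3 SD, cut at about 5.5% in these data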;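 further: 100% = response to 3 µM Δ7-dafachronic acid high control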
# hgDAF-12 ag: activates the H. glycines DAF-12 receptor ligand-binding domain; AID 687014; HEK293 GAL4-hgDAF12 UAS-luciferase reporter, agonist luminescence; normalized to butyrate control; activation, % at 6.8 µM; actives 1.8% (n = 370,000);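 active means activation above a cutoff set at the mean of all screened compounds plus 3 SD, cut at about 10% in these data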;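 further: 0% = DMSO wells and 100% = sodium butyrate wells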
# DAX1 inh-2: inhibits human nuclear receptor DAX1; HEK293 Gal4-DAX1 luciferase reporter, luminescence; inhibition, % at 6.75 µM; actives 0.99% (n = 340,000); AID 504766;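 active means inhibition above the mean over all tested compounds plus 3 SD, cut at about 4.2% in these data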;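 further: 0% = DAX1-transfected cells with DMSO and 100% = empty-vector control cells with DMSO; inhibition shows as a rise in luminescence from relieved DAX1 repression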
# ssDAF12 agonist: S. stercoralis DAF-12 activation, primary screen | HEK293 ssDAF-12/GRIP1 lit1-tk-luc reporter, luminescence; % of 3 µM dafachronic acid response | activation, % at 6.8 µM | actives 1% (n = 370,000);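 active means activation above the mean over all tested compounds plus 3 SD, cut at about 0.9% in these data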;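 further: 0% = DMSO-only wells and 100% = 3 µM delta7-dafachronic acid wells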
# LXR ag: activates human LXR-beta, counter-screen for hcDAF-12 agonists; activation, % at 6.8 µM; 3,400 tested, under 10 active; shares compounds with hcDAF-12 act; HEK293 Gal4-LXR tk-luc reporter, luminescence, 24 h; normalized: DMSO 0%, positive control 100%; AID 743027;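 active means mean percent activation of the reporter above a cutoff set as the average over tested compounds plus their standard deviation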
# Target sequence (P55055 whole entry, looked up, the tested form may be a part): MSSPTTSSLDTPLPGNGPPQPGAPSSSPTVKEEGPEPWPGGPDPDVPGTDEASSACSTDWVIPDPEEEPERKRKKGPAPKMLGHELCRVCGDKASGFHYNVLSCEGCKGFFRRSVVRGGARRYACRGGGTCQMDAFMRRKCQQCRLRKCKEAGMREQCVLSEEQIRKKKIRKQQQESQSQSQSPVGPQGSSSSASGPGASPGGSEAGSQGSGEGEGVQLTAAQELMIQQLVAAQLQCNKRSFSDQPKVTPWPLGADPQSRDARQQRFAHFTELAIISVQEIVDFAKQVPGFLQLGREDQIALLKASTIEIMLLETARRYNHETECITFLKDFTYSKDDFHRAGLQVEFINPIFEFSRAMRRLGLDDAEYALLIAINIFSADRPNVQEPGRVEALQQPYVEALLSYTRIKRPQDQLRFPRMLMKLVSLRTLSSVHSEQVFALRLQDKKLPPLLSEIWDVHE
# hcDAF12 conf: confirmation of H. contortus DAF-12 agonists; shares compounds with hcDAF-12 act; HEK293 hcDAF-12 lit1-tk-luc reporter, luminescence; % of Δ7-dafachronic acid response; activation, % at 6.8 µM; actives 61% (n = 3,400); AID 743032;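 active means mean activation across triplicate tests above the threshold derived from the earlier primary screen, cut at about 5.5% in these data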;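 further: 0% = DMSO only wells and 100% = 3 µM Δ7-dafachronic acid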
# * hit, by the source's call; . = no result shown. Shown are actives, neighbours in structure and some others; about 4.8% of the full set was active somewhere.
SMILES,SMARCA2 act,DAX1 inh-1,hcDAF-12 act,hgDAF-12 ag,DAX1 inh-2,ssDAF12 agonist,LXR ag,hcDAF12 conf
CCCCC(c1nnnn1CCOC)N1CCN(CC)CC1 (stereo not given),-4.6,-0.2,0.0,-1.6,0.7,-0.5,.,.
CCOc1ccc(NC(=O)C(C)Oc2ccccc2C(=O)Nc2ccc(C)c(Cl)c2)cc1 (stereo not given),-0.9,0.2,7.0*,8.1,-0.1,0.7,0.0,7.4*
COc1ccc(CNC(=S)Nc2ccccc2F)cc1,-2.0,-0.1,-0.1,-1.0,0.6,-1.2,.,.
O=[N+]([O-])c1ccccc1-c1ccc(C(=S)N2CCCC2)o1,0.3,2.0,9.4*,9.3,-1.4,1.8*,0.7,9.7*
OCCN1CCN(c2ncnc3c2ncn3[C@H]2CN(Cc3cccnc3)C[C@@H](CO)O2)CC1,-7.1,0.0,1.1,-2.3,.,-1.2,.,.
CCn1c(/C=C/c2ccccc2)nc2ccccc2c1=O,-0.8,-0.5,-0.7,0.0,0.7,-0.9,.,.
Cn1c(SCC(=O)Nc2ccc(F)cc2)nc2c([nH]c3ccccc32)c1=O,-5.1,0.6,1.0,1.8,0.3,-1.0,.,.
CC(C)(C)NC(=O)C(c1ccc(O)cc1)N(Cc1ccco1)C(=O)Cn1nnc(-c2cccs2)n1 (stereo not given),2.0,-0.3,8.2*,-2.0,-0.5,-1.4,-0.3,-0.1
Cc1c(C(=O)N2CCc3ccccc3C2)sc2nc(-c3ccccc3)cn12,0.4,0.2,-1.3,1.0,-0.9,-0.8,.,.
Cc1ccc(S(=O)(=O)NC(=O)Nc2nnc(C)s2)cc1,6.8,0.0,-1.2,2.6,2.3,-1.0,.,.
Cc1ccc(S(=O)(=O)N2CN(CC3CCCO3)c3nc4ccccc4nc32)c(C)c1 (stereo not given),4.1,0.6,8.1*,3.3,0.2,-0.6,-0.4,0.1
O=C1OC[C@H]2CCCN2C(=O)[C@@H](CC(=O)N(CCO)Cc2ccccc2)C/C=C\CC[C@H]1Cc1ccc(F)cc1,0.6,-0.3,-0.6,0.6,2.6,-1.7,.,.
CC(C)CCNC(=O)CCC(=O)NNc1nc2ccccc2c2nc(-c3ccccc3)nn12,-0.5,-0.1,6.8*,1.9,-0.9,0.3,-0.1,2.4
CC(=O)N1CCN(c2ccc(Oc3ncnc4sccc34)cc2)CC1,2.2,-0.7,-3.3,-0.7,0.3,-1.3,.,.
Cc1cc2nc(-c3ccc(Cl)cc3)c(Cc3ccsc3)n2c(C)c1Br,-0.9,-1.1,6.8*,2.3,.,0.9*,-0.2,2.9
CSc1ccccc1-c1nnc(-c2ccccc2)o1,7.0,4.4*,11.5*,12.9*,4.0,2.2*,1.3,11.7*
Cn1nc(-c2ccccc2)c2nc3ccccc3nc21,0.5,0.1,6.8*,2.5,-0.2,0.6,0.3,6.1*
Cc1ccc(SC2=C(Sc3ccc(C)cc3)C(=O)c3ccccc3C2=O)cc1,4.9,1.6,9.7*,6.1,3.1,0.7,0.0,2.3
O=[N+]([O-])c1ccccc1-c1ccc(C(=S)N2CCCCC2)o1,-1.9,0.8,6.8*,4.7,0.9,0.4,0.6,7.0*
O=C(COC(=O)c1n[nH]c2ccccc12)Nc1ccccc1F,2.3,1.6,6.8*,7.5,2.4,1.8*,0.6,8.2*
O=c1[nH]c2ccccc2cc1-c1nnn(-c2ccc(Cl)c(Cl)c2)n1,1.1,0.2,4.3,1.7,-0.1,0.1,.,.
COc1ccccc1C(=O)N/N=C/c1c[nH]c2ccccc12,0.0,0.2,7.0*,6.3,-0.9,1.4*,0.0,6.3*
COc1ccc(Nc2nc(-c3c[nH]c4ccccc34)cs2)cc1,1.1,1.4,10.9*,5.8,-0.5,0.8,0.3,4.8
COc1ccc(Cc2c(-c3ccc(C)cc3)nc3cc(C)c(Br)c(C)n23)c(C)c1,4.0,3.4,11.1*,10.8*,.,2.1*,-0.1,6.1*
Cc1[nH]n(C(N)=S)c(=O)c1N=Nc1ccc(Br)cc1,4.4,1.2,7.3*,5.3,1.6,0.2,1.3,13.6*
SMILES,SMARCA2 act,DAX1 inh-1,hcDAF-12 act,hgDAF-12 ag,DAX1 inh-2,ssDAF12 agonist,LXR ag,hcDAF12 conf
Cc1ccc(-n2nc3ccc(N)cc3n2)cc1,-4.2,3.7*,12.9*,6.8,1.1,0.9*,1.6,6.7*
COc1c(F)c(F)c(C(=O)Nc2ccccc2N2CCN(C(C)=O)CC2)c(F)c1F,0.9,-0.8,2.5,1.3,0.3,-0.3,.,.
COc1ccc(Cc2c(-c3cccc(Cl)c3)nc3cc(C)c(Br)c(C)n23)c(C)c1,-2.0,-0.1,6.9*,4.4,.,2.0*,0.0,4.9
O=C(COc1cccc(Cl)c1)Nc1cc(S(=O)(=O)N2CCOCC2)ccc1N1CCOCC1,-3.1,-0.2,-0.9,0.2,1.7,-1.4,.,.
CC(=O)Nc1cccc(NC(=S)Nc2ccc(F)c(Cl)c2)c1,-2.4,-0.9,-1.5,0.1,-0.3,-2.0,.,.
O=C(Nc1ccc2c(c1)OCCO2)C(=O)NC1CC1,5.6,1.9,6.8*,7.8,1.3,0.2,0.6,4.7
Cc1c(C)n(CC(O)CNc2ccccc2)c2ccccc12 (stereo not given),-2.5,0.3,-0.9,1.5,3.9,-1.4,.,.
COc1ccc(-n2c(SCC(=O)NCC3CCCO3)nc3c([nH]c4ccccc43)c2=O)cc1OC (stereo not given),-1.0,-1.3,8.1*,10.4*,0.4,-0.3,-0.3,4.8
N#CC1=C(N)NC(SCC(=O)c2ccccc2)=C(C#N)C12CCCC2,0.7,-1.4,2.3,0.9,-0.8,-1.2,.,.
Cc1ccc(/C=C/C(=O)C2C(=O)c3ccccc3C2=O)cc1,3.9,2.3,8.7*,7.8,-1.6,0.0,0.9,11.6*
C/C(=N\N(C)C)C1=C(O)c2ccccc2C1=O,0.6,1.2,1.5,4.7,-0.7,-1.2,.,.
O=C(NNC(=O)c1cc2ccccc2cc1O)NC1CCCCC1,-1.3,0.2,0.1,-0.4,-0.1,-0.8,.,.
CCCc1nc2c(C)cc(Br)cn2c1Cc1ccc(C)cc1,3.4,0.1,7.4*,5.1,.,-0.2,0.2,10.4*
O=C(N/N=C/c1cccnc1)c1cc(-c2ccccc2)nc2ccccc12,-0.3,-0.5,-1.3,-0.1,-1.1,-1.3,.,.
O=C(c1cc2c([nH]c1=O)CCCC2)N1CCc2c([nH]c3ccccc23)C1c1ccccc1F (stereo not given),-3.4,-0.2,1.6,0.3,-0.4,0.7,.,.
CCSc1nc2ccc(OC)cc2cc1C#N,1.1,-0.1,0.9,2.2,0.9,-0.9,.,.
O=C(CN1CCN(S(=O)(=O)c2ccccc2)CC1)Nc1ccc2c(c1)OCO2,0.9,-0.7,-1.2,1.9,0.6,-0.6,.,.
